Data on five molecules can be found in PubChem BioAssay (EPA / NIEHS).

As usually defined, the AC50 is the concentration at which the activity in the assay is half-maximal.

Each structure is given as a SMILES string. Inconclusive results are not listed. Calls of active or inactive are those of the source. Rule for the calls: active = hit-call score of the fitted dose curve at least 0.9, where 1 is the maximum; inconclusive = response in the unintended direction; inactive = score below 0.9.

In experiment [1] the target is human Protein Tyrosine Phosphatase Non-receptor Type 4 (PTPN4), PTPN4 (gene 5775) (UniProt P29074). Briefly: NVS_ENZ_hPTPN4: NovaScreen (NVS) Enzymatic Assay for human Protein Tyrosine Phosphatase Non-receptor Type 4 (PTPN4) (AID 2283208). In a few lines:
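Cell-free assay of PTPN4 expressed in Sf9 cells, using a fluorescent substrate with product separated by mobility shift; read 1.33 h after dosing. Single-point screen at 25 uM, then concentration-response up to 50 uM. Loss of signal relative to DMSO.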

The target in experiment [2] is human Protein Tyrosine Phosphatase Non-receptor Type 9 (PTPN9), PTPN9 (gene 5780) (UniProt P43378). Nature of the experiment: NVS_ENZ_hPTPN9: NovaScreen (NVS) Enzymatic Assay for human Protein Tyrosine Phosphatase Non-receptor Type 9 (PTPN9) (AID 2283209). In a few lines: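 Sf9-expressed enzyme in a cell-free assay, fluorescence read 1.33 h after dosing with mobility-shift separation of substrate and product. Tested at 25 uM in duplicate, then up to 50 uM; signal loss versus DMSO.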

For experiment [3], the target named is human Raf-1 Proto-Oncogene, serine/threonine Kinase (RAF1), RAF1 (gene 5894) (UniProt P04049). Nature of the experiment: NVS_ENZ_hRAF1: NovaScreen (NVS) Enzymatic Assay for human Raf-1 Proto-Oncogene, serine/threonine Kinase (RAF1) (AID 2283216). In a few lines: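 Cell-free recombinant kinase with specific fluorescent substrate, product separated by electrophoretic mobility shift; read 1 h after dosing. Primary screen at 25 uM in duplicate; hits then run in concentration-response up to 50 uM, fitted as loss of signal versus DMSO.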

Experiment [4] addresses Tyrosine-protein phosphatase non-receptor type 14 (Homo sapiens) (UniProt Q15678). Briefly: NVS_ENZ_hPTPN14: NovaScreen (NVS) Enzymatic Assay for human Protein Tyrosine Phosphatase Non-receptor Type 14 (PTPN14) (AID 2283206). In a few lines:
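Cell-free recombinant human PTPN14 with fluorescent substrate, read 0.5 h after dosing by fluorescence and electrophoretic mobility shift separating substrate from product. Primary screen at 25 uM in duplicate; hits run to 50 uM maximum; loss of signal versus DMSO.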

Experiment [5] has as its target human Protein Tyrosine Phosphatase Receptor Type B (PTPRB), PTPRB (gene 5787) (UniProt P23467). Briefly: NVS_ENZ_hPTPRB: NovaScreen (NVS) Enzymatic Assay for human Protein Tyrosine Phosphatase Receptor Type B (PTPRB) (AID 2283211). The method in brief:
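Recombinant human PTPRB with a fluorescent substrate, product separated by electrophoretic mobility shift; read 1 h after dosing. Primary screen in duplicate at 25 uM; actives then retested in concentration series; loss of signal versus DMSO.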

For experiment [6], the target named is human Protein Tyrosine Phosphatase Receptor Type F (PTPRF), PTPRF (gene 5792) (UniProt P10586). Briefly: NVS_ENZ_hPTPRF: NovaScreen (NVS) Enzymatic Assay for human Protein Tyrosine Phosphatase Receptor Type F (PTPRF) (AID 2283213). The method in brief: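 Cell-free fluorescence enzyme assay with recombinant protein and substrate; product separated by electrophoretic mobility shift. Read 1 h after dosing, single 25 uM duplicate screen, then concentration-response up to 50 uM; loss of signal vs DMSO.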

For experiment [7], the target named is human Protein Tyrosine Phosphatase Receptor Type M (PTPRM), PTPRM (gene 5797) (UniProt P28827). Nature of the experiment: NVS_ENZ_hPTPRM: NovaScreen (NVS) Enzymatic Assay for human Protein Tyrosine Phosphatase Receptor Type M (PTPRM) (AID 2283215). In a few lines:
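Cell-free recombinant PTPRM with fluorogenic substrate; product separated from substrate by electrophoretic mobility shift and read by fluorescence, 1.33 h after dosing. Primary screen single concentration (25 uM) in duplicate; actives retested in concentration series; loss of signal versus DMSO.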

human Protein Tyrosine Phosphatase Receptor Type F (PTPRF), PTPRF (gene 5792), sequence (P10586 whole entry, looked up): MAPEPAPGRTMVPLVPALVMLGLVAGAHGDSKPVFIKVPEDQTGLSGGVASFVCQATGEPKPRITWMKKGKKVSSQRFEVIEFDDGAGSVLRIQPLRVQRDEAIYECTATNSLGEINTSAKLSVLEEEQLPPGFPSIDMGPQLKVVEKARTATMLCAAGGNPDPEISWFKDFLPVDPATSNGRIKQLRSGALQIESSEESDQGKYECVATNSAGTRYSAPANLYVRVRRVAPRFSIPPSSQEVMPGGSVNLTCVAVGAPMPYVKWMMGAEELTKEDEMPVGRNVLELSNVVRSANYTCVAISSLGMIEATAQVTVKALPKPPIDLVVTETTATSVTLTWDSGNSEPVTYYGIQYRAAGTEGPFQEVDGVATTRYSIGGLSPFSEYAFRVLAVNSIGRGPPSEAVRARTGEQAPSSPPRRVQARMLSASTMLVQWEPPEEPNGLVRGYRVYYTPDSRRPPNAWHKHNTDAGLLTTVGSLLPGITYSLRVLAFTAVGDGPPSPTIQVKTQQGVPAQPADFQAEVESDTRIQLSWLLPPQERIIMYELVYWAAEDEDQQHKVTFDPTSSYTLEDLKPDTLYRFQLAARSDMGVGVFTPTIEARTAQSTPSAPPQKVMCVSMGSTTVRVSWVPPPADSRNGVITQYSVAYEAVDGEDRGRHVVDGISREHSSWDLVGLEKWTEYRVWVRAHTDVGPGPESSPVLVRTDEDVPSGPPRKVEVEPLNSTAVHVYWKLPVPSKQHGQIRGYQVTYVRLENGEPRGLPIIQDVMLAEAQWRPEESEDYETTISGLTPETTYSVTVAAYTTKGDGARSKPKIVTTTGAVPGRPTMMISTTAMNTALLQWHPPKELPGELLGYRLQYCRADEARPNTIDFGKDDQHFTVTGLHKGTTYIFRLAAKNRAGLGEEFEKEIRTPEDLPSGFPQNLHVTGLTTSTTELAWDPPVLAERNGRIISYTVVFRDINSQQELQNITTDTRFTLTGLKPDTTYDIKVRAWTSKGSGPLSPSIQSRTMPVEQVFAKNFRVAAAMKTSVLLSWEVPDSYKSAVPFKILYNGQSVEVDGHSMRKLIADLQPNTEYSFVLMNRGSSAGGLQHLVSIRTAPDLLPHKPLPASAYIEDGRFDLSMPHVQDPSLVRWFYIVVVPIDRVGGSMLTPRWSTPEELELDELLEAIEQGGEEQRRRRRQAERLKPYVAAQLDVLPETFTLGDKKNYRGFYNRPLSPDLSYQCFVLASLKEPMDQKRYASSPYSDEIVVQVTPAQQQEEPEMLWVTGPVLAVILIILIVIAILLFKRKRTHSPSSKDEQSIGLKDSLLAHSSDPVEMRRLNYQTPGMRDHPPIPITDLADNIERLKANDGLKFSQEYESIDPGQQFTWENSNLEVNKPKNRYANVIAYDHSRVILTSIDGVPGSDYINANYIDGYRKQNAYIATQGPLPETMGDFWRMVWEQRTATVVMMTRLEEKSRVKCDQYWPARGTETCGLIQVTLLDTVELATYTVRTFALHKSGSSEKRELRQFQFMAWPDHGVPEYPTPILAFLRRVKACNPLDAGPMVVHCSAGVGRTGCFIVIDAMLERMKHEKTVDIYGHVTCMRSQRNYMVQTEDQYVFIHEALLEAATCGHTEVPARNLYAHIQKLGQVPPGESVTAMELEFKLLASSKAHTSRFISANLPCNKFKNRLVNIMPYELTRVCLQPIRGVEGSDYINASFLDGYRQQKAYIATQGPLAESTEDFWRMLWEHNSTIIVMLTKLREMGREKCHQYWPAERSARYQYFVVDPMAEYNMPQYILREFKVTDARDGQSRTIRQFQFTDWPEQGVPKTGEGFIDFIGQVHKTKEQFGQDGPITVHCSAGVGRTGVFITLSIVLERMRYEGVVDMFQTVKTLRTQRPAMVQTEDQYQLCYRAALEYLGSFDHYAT
human Raf-1 Proto-Oncogene, serine/threonine Kinase (RAF1), RAF1 (gene 5894), sequence (P04049 whole entry, looked up): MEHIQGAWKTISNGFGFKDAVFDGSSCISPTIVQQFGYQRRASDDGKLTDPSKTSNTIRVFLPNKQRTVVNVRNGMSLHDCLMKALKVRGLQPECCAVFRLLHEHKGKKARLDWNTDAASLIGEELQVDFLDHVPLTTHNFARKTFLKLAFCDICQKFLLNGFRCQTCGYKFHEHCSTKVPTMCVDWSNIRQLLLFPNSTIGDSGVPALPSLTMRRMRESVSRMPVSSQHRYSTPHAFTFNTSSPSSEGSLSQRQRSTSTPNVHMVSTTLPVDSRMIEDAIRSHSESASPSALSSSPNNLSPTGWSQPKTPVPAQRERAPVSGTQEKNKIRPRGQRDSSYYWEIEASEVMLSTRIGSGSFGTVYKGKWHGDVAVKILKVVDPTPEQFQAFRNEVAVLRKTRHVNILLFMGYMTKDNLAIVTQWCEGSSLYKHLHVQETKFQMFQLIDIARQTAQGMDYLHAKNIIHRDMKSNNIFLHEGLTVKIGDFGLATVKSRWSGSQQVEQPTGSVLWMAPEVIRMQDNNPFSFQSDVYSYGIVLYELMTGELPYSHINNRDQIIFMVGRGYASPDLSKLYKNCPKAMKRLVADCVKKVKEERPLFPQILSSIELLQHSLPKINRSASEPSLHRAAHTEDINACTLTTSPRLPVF
human Protein Tyrosine Phosphatase Receptor Type M (PTPRM), PTPRM (gene 5797), sequence (P28827 whole entry, looked up): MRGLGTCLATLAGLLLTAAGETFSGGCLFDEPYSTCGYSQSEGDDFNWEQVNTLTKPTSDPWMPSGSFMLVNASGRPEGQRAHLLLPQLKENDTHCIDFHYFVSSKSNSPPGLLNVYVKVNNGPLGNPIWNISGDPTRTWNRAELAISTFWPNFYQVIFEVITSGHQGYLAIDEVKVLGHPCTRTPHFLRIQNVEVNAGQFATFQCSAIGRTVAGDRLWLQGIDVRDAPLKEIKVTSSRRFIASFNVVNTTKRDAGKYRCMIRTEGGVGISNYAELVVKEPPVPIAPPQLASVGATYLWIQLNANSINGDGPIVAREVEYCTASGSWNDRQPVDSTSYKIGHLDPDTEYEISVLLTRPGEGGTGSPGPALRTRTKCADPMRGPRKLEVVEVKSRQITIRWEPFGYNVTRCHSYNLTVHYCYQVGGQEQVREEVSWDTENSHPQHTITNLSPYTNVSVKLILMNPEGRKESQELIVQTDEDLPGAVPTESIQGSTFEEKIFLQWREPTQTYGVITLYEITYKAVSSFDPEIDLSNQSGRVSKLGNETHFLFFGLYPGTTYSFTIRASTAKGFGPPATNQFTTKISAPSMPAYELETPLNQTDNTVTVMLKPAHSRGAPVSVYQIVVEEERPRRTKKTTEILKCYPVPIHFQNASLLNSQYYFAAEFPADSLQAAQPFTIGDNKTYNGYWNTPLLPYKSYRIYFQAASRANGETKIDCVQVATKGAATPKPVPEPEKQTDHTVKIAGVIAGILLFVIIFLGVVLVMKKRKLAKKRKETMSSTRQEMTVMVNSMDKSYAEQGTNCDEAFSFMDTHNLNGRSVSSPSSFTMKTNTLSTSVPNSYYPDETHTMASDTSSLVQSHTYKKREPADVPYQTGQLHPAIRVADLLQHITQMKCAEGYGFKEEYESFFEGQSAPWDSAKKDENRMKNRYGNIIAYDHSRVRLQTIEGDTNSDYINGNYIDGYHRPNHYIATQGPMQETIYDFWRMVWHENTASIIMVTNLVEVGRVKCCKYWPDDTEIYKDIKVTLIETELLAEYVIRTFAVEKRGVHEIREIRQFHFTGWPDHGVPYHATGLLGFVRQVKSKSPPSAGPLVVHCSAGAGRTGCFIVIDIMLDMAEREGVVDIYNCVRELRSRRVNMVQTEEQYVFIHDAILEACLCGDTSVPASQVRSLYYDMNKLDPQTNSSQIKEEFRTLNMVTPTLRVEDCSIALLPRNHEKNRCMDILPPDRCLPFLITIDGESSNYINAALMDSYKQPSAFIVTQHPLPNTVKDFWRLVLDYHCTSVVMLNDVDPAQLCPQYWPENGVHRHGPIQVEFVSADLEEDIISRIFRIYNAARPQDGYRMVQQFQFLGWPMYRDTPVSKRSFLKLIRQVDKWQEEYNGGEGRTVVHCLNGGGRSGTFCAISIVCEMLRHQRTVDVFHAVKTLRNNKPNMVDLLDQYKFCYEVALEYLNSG
human Protein Tyrosine Phosphatase Non-receptor Type 4 (PTPN4), PTPN4 (gene 5775), sequence (P29074 whole entry, looked up): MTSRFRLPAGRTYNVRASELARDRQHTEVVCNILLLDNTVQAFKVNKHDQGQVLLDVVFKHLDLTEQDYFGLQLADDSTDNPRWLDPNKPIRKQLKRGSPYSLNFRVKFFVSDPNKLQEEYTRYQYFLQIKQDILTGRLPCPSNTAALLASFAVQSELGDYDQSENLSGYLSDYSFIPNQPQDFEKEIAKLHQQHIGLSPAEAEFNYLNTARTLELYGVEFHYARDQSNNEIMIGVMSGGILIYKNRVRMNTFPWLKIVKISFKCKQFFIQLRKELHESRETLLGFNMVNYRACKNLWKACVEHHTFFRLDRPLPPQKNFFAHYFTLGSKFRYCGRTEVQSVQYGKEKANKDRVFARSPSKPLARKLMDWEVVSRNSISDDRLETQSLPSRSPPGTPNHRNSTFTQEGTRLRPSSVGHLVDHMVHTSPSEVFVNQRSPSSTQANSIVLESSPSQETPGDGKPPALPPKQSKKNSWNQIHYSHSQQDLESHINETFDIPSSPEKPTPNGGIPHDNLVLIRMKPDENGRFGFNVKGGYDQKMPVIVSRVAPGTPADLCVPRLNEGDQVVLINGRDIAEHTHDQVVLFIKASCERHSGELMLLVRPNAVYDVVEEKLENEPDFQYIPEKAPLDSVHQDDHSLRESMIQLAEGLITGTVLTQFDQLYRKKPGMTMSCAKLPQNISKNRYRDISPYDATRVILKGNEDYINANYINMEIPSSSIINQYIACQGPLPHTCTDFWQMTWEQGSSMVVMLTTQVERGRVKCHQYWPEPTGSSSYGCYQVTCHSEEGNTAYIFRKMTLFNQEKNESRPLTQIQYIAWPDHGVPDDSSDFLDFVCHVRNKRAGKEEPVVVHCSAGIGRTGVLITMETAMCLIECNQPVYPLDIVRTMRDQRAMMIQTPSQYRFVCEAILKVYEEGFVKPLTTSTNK

As to `CCc1nn(C)c(C(=O)NCc2ccc(C(C)(C)C)cc2)c1Cl`, the result in experiment [1] was inactive. In addition, the AC50 in experiment [2] was 16.4 µM (active).

In the case of `CNC(=O)ON=CC(C)(C)SC`, the molecule was called inactive in experiment [3].

As to `CCCN(CCC)c1c([N+](=O)[O-])cc(S(N)(=O)=O)cc1[N+](=O)[O-]`, the outcome in experiment [4] and in experiment [5] was inactive.

Consider `Cc1ccc(-c2c(Cl)nc(C#N)n2S(=O)(=O)N(C)C)cc1`, for which, in experiment [6], the outcome was inactive.

As to `COc1ccc(C(c2ccc(OC)cc2)C(Cl)(Cl)Cl)cc1`, in experiment [7], the molecule was classed as inactive.
